# ClpP mod: qHTS Assay for Activators of ClpP; ATP-dependent Clp protease proteolytic subunit (Bacillus subtilis (strain 168)), P80244; Potency, µM (titrated, usually from 57.5 µM), inactives show at the top dose activity change, negative = active; 340,000 tested, 1.9% active; purified B. subtilis ClpP, FRET peptide cleavage, 20 min; active means well fitted falling curve with a large enough effect; inconclusive means small, poorly fitted or top-dose-only effect; inactive means no such curve, though single readings can be large or run the other way; further: the source files actives as falling curves though it sought activators and does not explain the sign; nearly all actives have a fitted effect of over 65% in size
#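 ClpP 10 microg/mL final, pH 8 Tris/KCl buffer with BSA, glycerol, Tween-20; compound pinned in; FRET-FV substrate; RT 20 min; Ex320/Em430; ΔFRET vs ADEP 5.8 microM, DMSO, no enzyme.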
# Mm-Cpn inhibitor: blocks the Methanococcus maripaludis chaperonin Mm-Cpn; purified Mm-Cpn ATPase, ADP Transcreener TR-FRET; Potency, µM (doses to about 76.9 µM), inactives show at the highest dose activity, negative = inhibition, most hits filed as inhibitors; 330,000 tested, 0.031% active; AID 504842; further: on the % scale 0 is the no-effect control and ±100 the full control effect; nearly all actives have a fitted effect of over 80% in size
#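 Compound-treated chaperonin, 25 nM final, turns over 10 uM ATP at 37°C for 30 min following a 10 min preincubation; ADP generated competes with ADP-d2 for Eu-cryptate antibody, lowering FRET.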
# Abeta yeast res: compounds reversing amyloid beta toxicity in yeast. yeast expressing A-beta42, growth rescue, OD600, 48 h; response scale: 0% DMSO, 100% iron-clioquinol control. Potency, µM (series often up to 46.1 µM), actives largely listed as activators. 410,000 tested, 0.063% active; further: nearly all actives have a fitted effect of over 55% in size
#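 Yeast A-beta toxicity model in growth medium with pinned compounds, 48 h at 30 C; growth read as absorbance at 600 nm. Normalized to FeCl3/clioquinol equimolar mix (positive) and DMSO (negative).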
# aSyn rescue: alpha-synuclein toxicity inhibition in yeast; Yeast expressing alpha-synuclein, growth rescue, BacTiter-Glo, 24 h; Potency, µM (titrated, usually from 46.1 µM), without a hit: at the top dose growth rescue (activation), actives largely listed as activators; 370,000 tested, 0.14% active; further: % of control where 0% means no effect; nearly all actives have a fitted effect of over 65% in size
#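 Galactose-induced alpha-syn yeast (OD600=0.02, raffinose-pregrown) + pinned cpd, 24 hr, 30 deg C; growth by BacTiter-Glo luminescence. Growth restoration scores as activation.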
# FUS yeast rescue: suppressors of FUS proteinopathy in yeast; S. cerevisiae FUS-expressing, growth rescue, OD600, 24 h; Potency, µM (doses to about 76.6 µM), hits mostly activators; 390,000 tested, 0.24% active;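 further: plate controls were DMSO vehicle for no effect and reference control for full effect; nearly all actives have a fitted effect of over 55% in size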
#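 Cultures pregrown in 2.5% raffinose medium are shifted to minimal medium containing 2% galactose to express toxic FUS. Compounds are tested at several concentrations. After 24hr at 30C, growth is quantified at 600 nm absorbance.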
# TDP43 rescue: TDP-43 toxicity inhibition in yeast. TDP-43 expressing yeast growth rescue, BacTiter-Glo, 24 h. Potency, µM (titrated, usually from 46.1 µM), without a hit: at the top dose growth rescue (activation), actives largely listed as activators. 410,000 tested, 1.8% active; further: % of control where 0% means no effect; nearly all actives have a fitted effect of over 50% in size
#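 Cell-based yeast growth screen: TDP-43 expression induced in galactose, inoculum OD600=0.02 after raffinose pregrowth to mid-log. Read-out BacTiter-Glo luminescence at 24 hr, 30 deg C; inhibition of toxicity seen as signal increase.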
# * hit, by the source's call; i = inactive; u = inconclusive; x = no result shown; [ ] = dose if it differs, or a comment. Rows were chosen to be rich in hits. Some 3.6% of all compounds tested hit in one or more screens of this group. Unless noted, the call rests on the fitted dose curve; in most records, active means well fitted curve in the direction sought with a large enough effect; inconclusive means small, poorly fitted or top-dose-only effect, or another doubt; inactive means no such curve, though single readings can be large; an effect the other way counts as inactive or inconclusive. Potency means the concentration at half of the fitted maximal effect.
SMILES,ClpP mod,Mm-Cpn inhibitor,Abeta yeast res,aSyn rescue,FUS yeast rescue,TDP43 rescue
Cc1nn2c(=O)cc(COC(=O)c3ccc(NC(=O)C4CCCCC4)cc3)nc2s1,u,x,i,x,i,-17%
COc1cccc(C=Nc2ccccc2C(=O)Nc2nccs2)c1OC,32µM*,-11%,i,-11%,i,15%
COc1cc2c(OC(C)=O)c3c(c(-c4ccc5c(c4)OCO5)c2cc1OC)C(=O)OC3,u,x,i,-9%,i,9%
O=C(CC(=O)c1ccncc1)c1ccccc1,0%,x,i,20µM*,x,u
C[C@@H]1CN([C@H](C)CO)C(=O)CCCn2nncc2CO[C@@H]1CN(C)S(=O)(=O)c1ccccc1F,1%,x,i,-4%,i,16µM*
Cc1c(-c2cccc(NC(=O)c3ccc(F)c(F)c3)c2)nc2ncccn12,4%,x,i,x,i,17%
CCOC(=O)c1cc(C#N)c(Oc2cccc(C(F)(F)F)c2)nc1-c1ccccc1,-15%,-1%,i,5%,i,9%
CCc1ccc(-n2nc(CO)c(C(=O)NCc3cccnc3)n2)cc1,u,x,i,x,i,12%
Cc1cccc(Cn2c(=O)n(-c3cc(C)cc(C)c3)c(=O)c3oc4ccccc4c32)c1,-17%,x,i,x,i,u
O=S(=O)(NCCSc1ccc(Cl)cc1)c1ccc(F)cc1,-2%,0%,i,23%,i,14µM*
CCCCCn1c(CN2CCN(c3cccc(Cl)c3)CC2)nc2c1c(=O)n(C)c(=O)n2C,-1%,0%,i,-3%,u,u
Cc1ccc(CSCC(=O)N2CCN(c3cc(Cl)ccc3C)CC2)cc1,1%,x,i,x,i,18µM*
CSc1ccc(-c2nc(CSCC(=O)NCCCN3CCOCC3)c(C)o2)cc1,35µM*,2%,i,-2%,i,7%
COc1ccc(-c2nc(-c3ccc(O)cc3O)cs2)cc1OC,x,-4%,i,1%,i,18µM*
CCOC(=O)Cc1csc(NC(=O)COc2ccc(C)cc2)n1,3%,-1%,u,-10%,i,11µM*
CCN(CC)C(=O)CSc1nc2cc3c(cc2c(=O)n1CCCCCC(=O)NCCc1ccc(OC)c(OC)c1)OCO3,-2%,x,i,x,i,-2%
O=C(c1ccccc1F)N1CCN(S(=O)(=O)c2ccc3ccccc3c2)CC1,-2%,1%,i,2%,i,35µM*
CCOc1ccc(Nc2nc(-c3cccc(Cl)c3)c3c(n2)-c2ccccc2OC3)cc1,0%,x,i,x,i,17%
Cc1cc2c(c(=O)n1Cc1ccccc1)C1O[C@](c3ccsc3)(Cc3cc(C#N)ccc31)O2,x,1%[15.4 µM],x,x,x,x
c1ccc2c3c(cc(N4CCOCC4)c2c1)OC1(N2CCOCC2)CCCCC1O3 (centres undefined),32µM*,1%,i,5%,i,-4%
CC1(C)NC(=O)N(CCCCOc2ccc(Br)cc2Cl)C1=O,-1%,-7%,i,19%,i,13µM*
Cn1cccc1C(=O)NC(=O)COC(=O)CC12CC3CC(CC(Br)(C3)C1)C2,28µM*,-2%,i,1%,i,2%
O=C(NCc1ccccc1Cl)c1cnc(N2CCCCC2)c2ccccc12,32µM*,x,i,x,i,17%
COc1ccc(CCNc2ncnc3c2c(-c2ccccc2)cn3-c2ccc(Cl)cc2)cc1OC,22µM*,x,i,x,14µM*,u
N#C/C(=C\c1ccccc1[N+](=O)[O-])c1nc(C2CC2)cs1,-13%,0%,i,1%,x,14µM*
SMILES,ClpP mod,Mm-Cpn inhibitor,Abeta yeast res,aSyn rescue,FUS yeast rescue,TDP43 rescue
CCOCCn1ccc2c(OCC(=O)Nc3cccc(F)c3)cccc2c1=O,-6%,x,i,x,i,33%
Clc1ccc2nnnc(-c3ccccc3)c2c1,0%,-22%,i,14%,i,3.2µM*
COc1ccc(F)cc1-c1cc(C(=O)NCc2cccc(Cl)c2)[nH]n1,-4%,x,i,24%,i,14µM*
Cc1ccccc1CCNC(=O)c1ccc2c(c1)c(C)c(C)n2Cc1ccccc1,32µM*,x,i,x,u,-2%
Cc1ccc(-n2ccnc(NCCc3ccc(S(N)(=O)=O)cc3)c2=O)c(C)c1,-11%,x,i,x,i,11%
Cc1ccc(C)c(N(C)C(=O)C2CCN(c3ncnc4c3nc3n4CCCCC3)CC2)c1,2%,x,i,x,i,0%
COc1cccc(C(=O)Nc2cccc(C(=O)OCc3cc(=O)n4c5c(sc4n3)CCCC5)c2)c1,-29%,x,i,x,i,21%
CC1(C)Cc2c(C#N)c(NCCCO)nc(-c3ccccc3)c2CO1,5%,0%,i,3%,i,13µM*
Nc1nc(=S)[nH]c2n[nH]nc12,-2%,x,x,-6%,x,x
Cc1cc(C(=O)CN2CCCCC2)c(C)n1-c1ccc(F)cc1,25µM*,-3%,i,0%,x,9%
COc1ccc(CCCNC(=O)C2CCC(=O)N(CC3CCCCC3)C2)cc1 (centres undefined),2%,0%,i,1%,x,-4%
Cc1nc2ccccn2c1C(=O)/C=C/c1cccc([N+](=O)[O-])c1,0%,-3%,i,-5%,i,2.5µM*
COc1ccc(C(=O)OCC(N)=O)cc1[N+](=O)[O-],28µM*,3%,i,-10%,i,0%
O=C1NC[C@H](c2ccccc2)OC(=O)[C@@H](Cc2ccc(F)cc2)CC/C=C/C[C@H]1CC(=O)N(CCO)Cc1ccccc1,0%,0%,i,3%,u,19%

# Assay outcomes: PubChem, National Center for Advancing Translational Sciences (NCATS)
